HCMV antiviral: inhibitors of human cytomegalovirus | hit rate 4.5% among 410,000 | AID 1259415 | HFF cells, HCMV-luciferase reporter, 72 h; stronger effect = lower value | activity change, negative = inhibition, % at 57.5 µM; in the data active = activity change below about -60%; inconclusive = no clear call, values can overlap the other calls; inactive = above about -39%
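Inhibition of viral replication was scored as loss of reporter luminescence in HFFs infected with HCMV-luciferase (MOI 1 PFU/cell) for 72 h; compounds tested at 2 doses, normalized to buffer and Salinomycin controls.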
FMDV inh: foot and mouth disease virus antiviral activity. FMDV antiviral cell-based qHTS. Potency, µM (doses to about 57.9 µM), most hits filed as inhibitors. hit rate 1.2% among 410,000; calls by dose curve; tested in HEK293T cells; also: read-out not given here; nearly all actives have a fitted effect of over 45% in size
Vaccinia mCherry: vaccinia inhibition (mCherry reporter); Vaccinia virus mCherry reporter infection, fluorescence; AID 720579; hit rate 0.63% among 310,000; Potency, µM (series often up to 36.5 µM), actives largely listed as inhibitors; calls by dose curve; tested in A549 cells; also: nearly all actives have a fitted effect of over 35% in size
Vaccinia Venus: inhibitors of vaccinia virus (Venus reporter); Vaccinia virus Venus reporter expression, fluorescence; Potency, µM (titrated, usually from 36.5 µM), usual class: inhibitors; hit rate 0.46% among 330,000; AID 720580; calls by dose curve; tested in A549 cells; also: nearly all actives have a fitted effect of over 30% in size
HCV inh: inhibitors of hepatitis C virus infection. hit rate 3.4% among 340,000. Huh7.5.1 HCVcc-Cre infection, luciferase reporter, 44 h. Potency, µM (highest dose often 41.8 µM), usual class: inhibitors; active = well fitted inhibition curve with a large enough effect; inconclusive = small, poorly fitted or top-dose-only effect, or another doubt; inactive = no such curve, though single readings can be large or run the other way
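After 44 h co-culture of compound, cells and HCVcc-Cre (~0.5 moi), substrate is added for 15 min at room temperature and luciferase measured over 15 sec. Cells were seeded at 1,000/well and pre-cultured 4 h.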
Of the large screens only hits and unclear results are named; the others gave an inactive call; ! = repeats disagree. This is a sample that favours compounds with a hit; in the whole collection about 7.3% have one here.

COc1ccccc1C(C)NCC(=O)c1c(C)[nH]c2ccccc12 (centres undefined)	none (no result: HCMV antiviral, FMDV inh, HCV inh)
N#Cc1c(N2CCCC(O)C2)nc(N)c2c(N)nc3c(c12)CC(=O)N3C12CC3CC(CC(C3)C1)C2 (centres undefined)	HCV inh 3.98µM (no result: Vaccinia mCherry, Vaccinia Venus)
O=C(CCC1CCCN(C(=O)c2cccc(F)c2)C1)N1CCN(c2ccccn2)CC1 (centres undefined)	FMDV inh inconclusive
CCOc1ccc(Sc2cc(C(=O)NCCc3ccccc3)c3ccccc3n2)cc1	none (no result: HCV inh)
OC(Cc1ccccc1Br)c1ncc(-c2ccc(Cl)cc2)[nH]1 (centres undefined)	none (no result: HCV inh)
Cc1cc(=O)n(Cc2cccc(Cl)c2)c2c1c(C)nn2-c1ccccc1	none (no result: HCV inh)
CCN1C(=O)[C@H]2[C@@H](c3ccc(-c4ccc(OC)cc4)c(OC)c3)N3CCCC[C@@]3(C(=O)OC)[C@H]2C1=O	Vaccinia mCherry inconclusive, Vaccinia Venus inconclusive, HCV inh inconclusive
COC(=O)C1=C(c2cc3ccccc3s2)C[C@@H]2CC[C@H]1N2C(=O)NC1CC1	HCMV antiviral -63, HCV inh inconclusive
COc1ccccc1C(=O)N1c2ccccc2C(C)(c2ccc(Cl)cc2)CC1(C)C (centres undefined)	HCMV antiviral -72, FMDV inh inconclusive (no result: HCV inh)
O=C(c1ccc(CS(=O)c2cccc(Cl)c2)o1)N1CCN(c2ccccn2)CC1 (centres undefined)	none (no result: Vaccinia mCherry, Vaccinia Venus)
Cc1ccc(N(C)S(=O)(=O)c2cc(-c3cnc(C4CC4)o3)ccc2C)cc1	FMDV inh inconclusive, HCV inh 3.16µM
COc1ccc(-c2noc(CCC(=O)NCCc3cccc(C)c3)n2)cc1	HCV inh 8.9µM (no result: Vaccinia mCherry, Vaccinia Venus)
CCOC(=O)N1CCN(c2ncc3c(n2)CC(c2ccccc2O)CC3=O)CC1 (centres undefined)	HCMV antiviral inconclusive, FMDV inh 22µM, Vaccinia mCherry inconclusive, Vaccinia Venus inconclusive (no result: HCV inh)
COc1cccc(NC(=O)CCc2nc(-c3ccc(C(C)(C)C)cc3)no2)c1	HCMV antiviral -82, FMDV inh inconclusive (no result: HCV inh)
Cc1ccc(Nc2cc(C)c3ccc(O)cc3n2)cc1C	HCV inh 10µM (no result: Vaccinia mCherry, Vaccinia Venus)
CCOC(=O)Cn1nc(C)n(-c2ccc(F)cc2)c1=O	none
COc1ccccc1NS(=O)(=O)c1cccc(C(=O)N/N=C/c2ccc3c(c2)OCCO3)c1	HCMV antiviral -63
O=[N+]([O-])c1ccc(C[n+]2ccc(Cc3ccccc3)cc2)cc1	HCMV antiviral -73.5, Vaccinia mCherry inconclusive
Cc1cccc(N(C)S(=O)(=O)c2ccc(-c3cnc(C4CC4)o3)cc2)c1	HCMV antiviral -97.6, FMDV inh inconclusive, HCV inh inconclusive (no result: Vaccinia mCherry, Vaccinia Venus)
CCN(Cc1ccc(Cl)s1)C(=O)c1cccc(OCc2c(C)noc2C)c1	FMDV inh inconclusive, HCV inh inconclusive
CCOc1ccc(Sc2cc(C(=O)NCCc3ccc(OC)c(OC)c3)c3ccccc3n2)cc1	FMDV inh 14.1µM, Vaccinia mCherry inconclusive, Vaccinia Venus inconclusive (no result: HCV inh)
C#CC(c1ccccc1)(c1ccccc1)n1ccnc1	HCMV antiviral inconclusive (no result: HCV inh)
Cc1ccc(OCc2nnc(SCc3cc(=O)[nH]c4ccccc34)n2-c2ccccc2)cc1	Vaccinia mCherry inconclusive, Vaccinia Venus 10µM
O=C(Nc1cccc(Cl)c1Cl)C1CC(=O)N(c2ccc(Br)cc2)C1 (centres undefined)	HCMV antiviral -91.7, FMDV inh inconclusive, Vaccinia Venus inconclusive, HCV inh inconclusive
COc1ccc2c(c1)CC(C(=O)NCCCN1CCN(c3cccc(Cl)c3)CC1)CO2 (centres undefined)	none (no result: HCV inh)
COc1ccccc1NS(=O)(=O)c1cccc(C(=O)N/N=C/c2ccc([N+](=O)[O-])o2)c1	FMDV inh inconclusive, Vaccinia mCherry inconclusive, Vaccinia Venus inconclusive, HCV inh 11µM
CCn1c(/C=C/c2ccccc2Cl)nc2ccccc2c1=O	HCMV antiviral -78.9
COc1ccccc1-c1oc2ccccc2c1-c1ccc2cc[nH]c2c1	Vaccinia Venus inconclusive, HCV inh 11µM
CCn1c(/C=C\c2ccccc2C)nc2ccccc2c1=O	HCV inh inconclusive
CCCCNc1sc(S(=O)(=O)CC)nc1S(=O)(=O)c1ccc(C)cc1	none (no result: HCV inh)
O=C(NNC(=O)c1c(O)c2ccccc2[nH]c1=O)c1ccccc1Br	none
COc1ccc2cc3cc(C(=O)Nc4cc(OC)c(OC)c(OC)c4)oc3nc2c1	FMDV inh inconclusive, HCV inh inconclusive (no result: Vaccinia mCherry, Vaccinia Venus)
COc1cccc(-c2nc(-c3ccc(NC(=O)Cc4ccccc4OC)cc3)no2)c1	HCV inh 6.3µM (no result: HCMV antiviral)
O=[N+]([O-])c1ccc(C[n+]2ccccc2)cc1	none
CC(=O)c1ccc(NC(=O)CCC(=O)N2CC(C)Oc3ccc(C)cc32)cc1 (centres undefined)	HCV inh 10µM
COC(=O)C1=C(c2ccc(Cl)c(C(F)(F)F)c2)C[C@@H]2CC[C@H]1N2C(=O)N1CCCC1	FMDV inh inconclusive, HCV inh 32µM
CCCOc1ccc(/C=N/Nc2ccccn2)cc1OC	HCV inh inconclusive
O=c1c2ccccc2nc(/C=C/c2ccccc2)n1CCc1ccccc1	none
COc1cc2c(-c3ccc4cc[nH]c4c3)c(-c3ccc(C#N)cc3)oc(=O)c2cc1OC	Vaccinia mCherry inconclusive, Vaccinia Venus inconclusive, HCV inh 11µM
Cc1nc(C(F)(F)F)ccc1C(=O)N1CCC1(C)C(=O)NS(=O)(=O)c1cccc(Cl)c1 (centres undefined)	HCMV antiviral -90.8 (no result: HCV inh)
Cc1nnc(SCC(=O)Nc2nccs2)o1	HCMV antiviral -61.3
O=C(O)Cc1sc(NC2CCCCC2)nc1-c1ccc(Cl)cc1	Vaccinia mCherry inconclusive
CCOC(=O)N1CCN(c2ccccc2O)CC1	none
CCOC(=O)C1C(C(C)=O)=C(c2ccccc2)c2ccccc2N1S(=O)(=O)C(F)(F)F (centres undefined)	none
Nc1nc(N2CCN(C(=O)c3ccco3)CC2)nc2ccccc12	none (no result: Vaccinia mCherry, Vaccinia Venus)
COc1ccc(NC(=O)c2oc3ccccc3c2NC(=O)Cc2coc3c(C)c(C)ccc23)cc1	none (no result: HCV inh)
COc1ccc(-c2nc(-c3ccc(NC(=O)c4ccc(Br)o4)cc3)no2)cc1OC	Vaccinia Venus 32µM, HCV inh inconclusive (no result: Vaccinia mCherry)
CCOc1cc(/C=C2\CCn3c2nc2cc(Cl)ccc2c3=O)ccc1O	none
COc1ccc2c(c1)c(=O)c(C(=O)c1ccc(F)cc1)cn2CC(=O)Nc1ccc2c(c1)OCO2	none (no result: HCV inh)
CCn1nc(C)c(CNC(=O)C2CCC(=O)N(CCc3ccc(OC)cc3)C2)c1C (centres undefined)	none (no result: Vaccinia mCherry, Vaccinia Venus)
Cc1cc(-c2ccccc2)cc(C)[n+]1Cc1ccccc1	HCMV antiviral -92.6, FMDV inh inconclusive
COC(=O)C[C@H](NC(=O)Cn1cnc(C(=O)Nc2ccc(C)c(C)c2)n1)C(=O)OC	HCMV antiviral -65
Cc1cc(N2CCN(C(=O)c3ccco3)CC2)c2ccccc2n1	none (no result: Vaccinia mCherry, Vaccinia Venus)
CCOC(=O)N1CCN(c2ncc3c(n2)CC(c2ccc(Cl)cc2)CC3=O)CC1 (centres undefined)	HCMV antiviral -103, FMDV inh inconclusive (no result: HCV inh)
COc1ccc(-c2noc(CCC(=O)Nc3cccc(C)c3)n2)cc1	HCV inh inconclusive
Cc1cc(Oc2cccc3c2S(=O)(=O)N([C@H](C)c2ccccc2)C[C@@H](COCc2ccccc2)O3)cc(C)c1C	HCMV antiviral -93 (no result: FMDV inh, Vaccinia mCherry, Vaccinia Venus, HCV inh)
